Sampled rows, rich in hits. Any-hit rate of the full collection: about 10%.
GPT2 inhibitor – Primary qHTS assay for inhibitors of Glutamate pyruvate transaminase 2 (GPT2). Alanine aminotransferase 2 (Homo sapiens), Q8TD30. 100,000 tested, 0.25% active. Potency, µM (top dose mostly 57.7 µM), inactives show at the highest dose activity change, negative = inhibition, hits mostly inhibitors. Recombinant GPT2, coupled pyruvate oxidase/HRP Amplex Red fluorescence; further: on the % scale 0 is the no-effect control and ±100 the full control effect; nearly all actives have a fitted effect of over 60% in size
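Fluorescence read-out: pyruvate from GPT2 turnover coupled to pyruvate oxidase, HRP and Amplex Red (0.2mM ThPP, 0.2U/mL PO and HRP, 50uM Amplex final). Substrates 250uM a-KG, 2mM L-alanine; enzyme 10ng/uL; 30 min RT.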
hNpr1 antagonist – Natriuretic polypeptide receptor (hNpr1) antagonism - Primary qHTS; Atrial natriuretic peptide receptor 1 (Homo sapiens), P16066; HEK293 hNpr1 GloSensor cGMP, ANP-stimulated luminescence; Potency, µM (doses to about 46.3 µM), without a hit: at the top dose activity change, negative = inhibition, usual class: inhibitors; 76,000 tested, 1.6% active; AID 1347048, 2019; calls by dose curve; further: on the % scale 0 is the no-effect control and ±100 the full control effect; nearly all actives have a fitted effect of over 60% in size
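HEK293 cells stably expressing human Npr1 and cGMP GloSensor pGS-40F, loaded 2 h with 2% GloSensor reagent, given compound 30 min at room temperature. Luminescence read before and 20 min after 0.1 nM hNppA.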
NIH3T3 tox – Cytotoxic Profiling in NIH 3T3 Cell Line of Diverse Libraries Using Quantitative High-Throughput Screening. NIH 3T3 viability, CellTiter-Glo ATP luminescence, 48-72 h. Potency, µM (highest dose often 96.7 µM), for inactives: at the highest dose activity change, negative = cytotoxicity, usual class: inhibitors. 94,000 tested, 4.3% active; further: on the % scale 0 is the no-effect control and ±100 the full control effect; nearly all actives have a fitted effect of over 55% in size
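NIH 3T3 cells at 400 cells/well received 23 nL of compound by pintool and were incubated 48 or 72 h at 37 °C. Viability was read as ATP-coupled CellTiter-Glo luminescence.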
FLuc inh – Firefly luciferase inhibition profiling of diverse chemical library using quantitative high-throughput screening. 76,000 tested, 2.5% active. Luciferin 4-monooxygenase (Photinus pyralis), P08659. Potency, µM (titrated, usually from 115 µM), actives largely listed as inhibitors. purified P. pyralis luciferase, luminescence, biochemical; further: on the % scale 0 is the no-effect control and ±100 the full control effect; nearly all actives have a fitted effect of over 65% in size
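Luminescence read by CCD imager after adding enzyme (10nM final) to wells holding compound, titrated in qHTS. Substrates 10uM each D-luciferin and ATP; buffer 50mM Tris acetate pH 7.5, 10mM Mg acetate, Tween-20, BSA.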
HEK293 tox – Cytotoxic Profiling in HEK 293 Cell Line of Diverse Libraries Using Quantitative High-Throughput Screening; HEK 293 viability, ATP luminescence (CellTiter-Glo), 48-72 h; Potency, µM (highest dose often 115 µM), for inactives: top-dose activity change, negative = cytotoxicity, actives largely listed as inhibitors; 94,000 tested, 6.6% active; further: on the % scale 0 is the no-effect control and ±100 the full control effect; nearly all actives have a fitted effect of over 60% in size
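250 HEK 293 cells/well; compound by pintool; incubated 48 or 72 hr at 37 degree Celsius; CellTiter-Glo added, 10 min RT, luminescence imaged.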
Npr1 antag conf – Natriuretic polypeptide receptor (hNpr1) antagonism - Confirmation; Potency, µM (top dose mostly 57.6 µM), without a hit: at the highest dose activity change, negative = inhibition, hits mostly inhibitors; shares compounds with hNpr1 antagonist; AID 1347044, 2019; 1,400 tested, 76% active; HEK293 hNpr1 cGMP GloSensor luminescence, ANP-stimulated; calls by dose curve; further: nearly all actives have a fitted effect of over 70% in size
NPR2 antag – Natriuretic polypeptide receptor (hNpr2) antagonism - Subtype selectivity assay; Potency, µM (top dose mostly 57.6 µM), without a hit: at the top dose activity change, negative = inhibition, actives largely listed as inhibitors; 1,400 tested, 67% active; HEK293 hNpr2 GloSensor cGMP luminescence, CNP-stimulated; shares compounds with hNpr1 antagonist; AID 1347046, 2019; calls by dose curve; further: nearly all actives have a fitted effect of over 70% in size
Target sequence (P20594 whole entry, looked up): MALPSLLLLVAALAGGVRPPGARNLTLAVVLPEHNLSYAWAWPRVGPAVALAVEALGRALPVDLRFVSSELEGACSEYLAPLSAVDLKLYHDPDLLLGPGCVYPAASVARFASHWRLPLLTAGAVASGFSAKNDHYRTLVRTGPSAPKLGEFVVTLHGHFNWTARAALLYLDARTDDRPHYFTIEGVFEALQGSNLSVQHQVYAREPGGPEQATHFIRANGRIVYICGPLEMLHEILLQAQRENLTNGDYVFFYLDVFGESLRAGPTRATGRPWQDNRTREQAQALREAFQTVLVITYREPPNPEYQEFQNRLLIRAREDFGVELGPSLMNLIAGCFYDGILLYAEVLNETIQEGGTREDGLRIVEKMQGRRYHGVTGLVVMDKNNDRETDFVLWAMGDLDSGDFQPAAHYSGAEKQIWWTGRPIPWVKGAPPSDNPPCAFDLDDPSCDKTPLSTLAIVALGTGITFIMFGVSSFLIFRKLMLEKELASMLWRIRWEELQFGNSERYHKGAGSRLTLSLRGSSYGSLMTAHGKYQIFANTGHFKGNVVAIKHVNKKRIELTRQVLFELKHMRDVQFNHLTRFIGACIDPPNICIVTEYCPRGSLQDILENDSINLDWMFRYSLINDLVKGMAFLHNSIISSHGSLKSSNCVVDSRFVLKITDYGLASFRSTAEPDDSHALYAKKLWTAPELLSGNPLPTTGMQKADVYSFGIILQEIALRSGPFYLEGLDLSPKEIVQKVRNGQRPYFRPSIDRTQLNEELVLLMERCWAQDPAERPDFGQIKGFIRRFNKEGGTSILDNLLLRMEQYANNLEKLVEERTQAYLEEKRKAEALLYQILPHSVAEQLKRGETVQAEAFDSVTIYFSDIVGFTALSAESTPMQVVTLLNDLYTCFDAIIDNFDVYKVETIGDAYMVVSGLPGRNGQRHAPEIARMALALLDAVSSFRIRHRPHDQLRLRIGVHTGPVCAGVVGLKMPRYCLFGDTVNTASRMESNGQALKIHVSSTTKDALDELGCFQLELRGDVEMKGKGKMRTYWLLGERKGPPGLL
FLuc inh counter – Natriuretic polypeptide receptor (hNpr1) antagonism - Confirmation firefly luciferase (FLuc) inhibition counterscreen. AID 1347047, 2019. 1,400 tested, 0.7% active. Potency, µM (doses to about 57.6 µM), without a hit: top-dose activity change, negative = inhibition, usual class: inhibitors. shares compounds with hNpr1 antagonist. purified FLuc enzyme, luminescence, Km substrate; further: 0% is about no effect
GloSensor ctrl – Natriuretic polypeptide receptor (hNpr1) antagonism - Counterscreen GloSensor control cell line. HEK293 GloSensor cGMP, SNP-stimulated, luminescence. shares compounds with hNpr1 antagonist. Potency, µM (doses to about 57.6 µM), for inactives: top-dose activity change, negative = inhibition, actives largely listed as inhibitors. 1,400 tested, 69% active; calls by dose curve; further: on the % scale 0 is the no-effect control and ±100 the full control effect; nearly all actives have a fitted effect of over 70% in size
* marks the source's active call; other numbers are inactive results; i = inactive; ? = inconclusive; nt = no result shown; [ ] = dose if it differs, or a comment. Unless noted, the call rests on the fitted dose curve; in most records, active means well fitted curve in the direction sought with a large enough effect; inconclusive means small, poorly fitted or top-dose-only effect, or another doubt; inactive means no such curve, though single readings can be large; an effect the other way counts as inactive or inconclusive. Potency means the concentration at half of the fitted maximal effect.

SMILES | GPT2 inhibitor | hNpr1 antagonist | NIH3T3 tox | FLuc inh | HEK293 tox | Npr1 antag conf | NPR2 antag | FLuc inh counter | GloSensor ctrl
C[S+](=O)([O-])CCn1ncc2cc(OCC3CCN(C(=O)c4cccc(F)c4F)CC3)ccc21 | -0.5% | -2.7% | -19.2% | i | ? | nt | nt | nt | nt
Cc1nn2c(c1-c1ccccc1Oc1ccccc1)N(Cc1cccc(O)c1)CCC2 | -13.3%[88.5 µM] | 2.51µM* | 14.1µM* | i | 22.4µM* | 11.1µM* | 25µM* | 0.3%[86.2 µM] | 11.1µM*
CCOC(=O)c1sc(NC(=O)Cn2nc3c(cc2=O)CCCC3)nc1C | i | -2.8% | i | i | i | nt | nt | nt | nt
COc1ccc(-c2cn3c(n2)CO[C@@H](CNS(=O)(=O)c2ccc(C)cc2)C3)cc1 | -53.6%[88.5 µM] | 28.2µM* | -31.8%[174 µM] | i | -11.5%[172 µM] | 31.4µM* | 31.4µM* | ? | 28µM*
O=C(N1CCC(c2ccccc2)CC1)C1(c2ccc(Cl)cc2)CCOCC1 | i | nt | ? | nt | ? | ? | ? | 3.5% | -19.0%
Cc1nc(CN2C(=O)OC3(CCN(C(=O)COc4ccccc4C(N)=O)CC3)C2(C)c2ccccc2)cs1 (stereo not given) | -18.5% | -17.1% | ? | i | -17.8% | nt | nt | nt | nt
COc1ccc2nc(C[C@@H]3C[C@@H](C(C)C)[C@H](CNCc4ccccc4OC)C=C3C)[nH]c2c1 | 0.2% | -26.0% | 28.2µM* | i | 20µM* | ? | ? | -1.6% | -26.0%
CC1=NS(=O)(=O)N(C)C=C1C(=O)OCc1noc(-c2cccs2)n1 | i | 10µM* | ? | i | ? | 21.7µM* | 19.3µM* | -1.8% | 21.7µM*
CCOc1ccc(C(=O)N2CCCN(c3cc(-c4ccc(F)cc4)[nH]n3)CC2)cc1 | ? | 22.4µM* | ? | i | 31.6µM* | 27.3µM* | ? | 0.5% | 21.7µM*
Cc1cc(Cn2cc3c4c(cccc42)[C@H](CC(C)C)N[C@H](C(=O)NCc2cncn2C)C3)no1 | ? | 1.6% | -20.1% | i | ? | nt | nt | nt | nt
O=C(O)C[C@@H]1CCN(C(=O)NC2CCCCC2)C[C@@H]1CCN1CCOCC1 | -7.8%[88.5 µM] | 2.6%[70.6 µM] | -10.2%[174 µM] | i | i | nt | nt | nt | nt
COCc1nc(-c2ccc(OC3CN(C(=O)NC(C)C)C3)cc2)no1 | i | 12.6µM* | -22.3% | i | ? | 24.3µM* | 24.3µM* | -1.7% | 24.3µM*
COc1ccc(-c2ccc(C(=O)Nc3ccc(F)cc3)cc2)nn1 | nt | nt | -22.6%[138 µM] | nt | -28.0%[172 µM] | nt | nt | nt | nt
O=C(CCc1ccccc1)N1CCC(c2nc(C3CCOCC3)no2)C1 (stereo not given) | -7.2% | -17.6% | -9.8% | i | -11.5% | -17.2% | -1.8% | -2.2% | -12.1%
COC(=O)c1ccc(NC(=O)N2CC(Oc3cccc(-c4nc(C)no4)c3)C2)cc1 | -15.8% | 12.6µM* | ? | i | ? | 24.3µM* | 24.3µM* | -1.3% | 24.3µM*
O=C(NCCc1ccccc1)C1CCN(c2cc(C(F)(F)F)ncn2)CC1 | 0.2% | -17.4% | -14.7% | i | -21.3% | nt | nt | nt | nt
Cc1noc([C@@H]2CN(C(=O)Cc3ccc(Cl)cc3)C[C@H]2C(N)=O)n1 | -1.8% | 1.2% | -18.5% | i | -3.9% | nt | nt | nt | nt
O=C(O)COCC(=O)N[C@H]1CO[C@H]2[C@@H]1OC[C@@H]2n1nnnc1-c1ccc2c(c1)OCO2 | 0.0%[88.5 µM] | 5.7%[70.6 µM] | 2.0%[174 µM] | i | -0.6%[172 µM] | nt | nt | nt | nt
O=C(Nc1cccc(F)c1)c1cc2n(n1)CC(c1ccc(Br)cc1)OC2 (stereo not given) | i | -26.1% | ? | ? | ? | nt | nt | nt | nt
C=CCN(C)C(=O)CC1COc2ccc(C(=O)N(C)C)cc2N1C (stereo not given) | 2.6% | 5.4% | -11.9% | i | -9.3% | -5.8% | -7.1% | 2.0% | -7.0%
O=C(Cc1ccccc1Cl)NC1CCN(c2cc(C(F)(F)F)ncn2)CC1 | i | 11.2µM* | -40.7% | i | ? | 19.3µM* | 15.3µM* | -1.4% | 15.3µM*
CN1CCC(NC[C@H]2O[C@H](Cc3cc(-c4cccc(O)c4)on3)CC[C@@H]2O)CC1 | -1.5%[88.5 µM] | ? | -1.9%[174 µM] | i | -0.2%[172 µM] | ? | -26.7%[86.2 µM] | -12.7%[86.2 µM] | ?
COc1cccc(CC(=O)N2CC(Oc3ccc(-c4noc(-c5ccncc5)n4)cc3)C2)c1 | i | 7.94µM* | ? | i | 12.6µM* | 3.06µM* | 4.32µM* | -21.0% | 3.43µM*
COC(=O)[C@@H]1Cc2ncn(Cc3ccc(Cl)cc3)c2CN1Cc1cccc(C#N)c1 | i | ? | ? | i | 63.1µM* | ? | ? | -0.6%[86.2 µM] | ?
CN(C)c1cccc(C(=O)N2CCNc3cnc(Nc4cccc(C(F)(F)F)c4)nc3C2)c1 | 0.8% | 15.8µM* | ? | i | ? | 21.7µM* | 24.3µM* | -5.8% | 19.3µM*
O=C(c1ccco1)N1CCn2c(nnc2[C@@H]2C[C@@H](O)CN2Cc2ccccc2)C1 | -4.0% | 13.1% | i | i | i | nt | nt | nt | nt
CCOc1ccc(C(=O)N2CCC(Cc3nc(-c4ccc(OC)cc4)no3)CC2)cc1OCC | i | 6.31µM* | ? | i | 39.8µM* | 10.9µM* | 15.3µM* | 2.1% | 9.68µM*
CN(CC(N)=O)C(=O)[C@@H]1[C@@H](NC(=O)Nc2ccc(F)cc2F)CCN1C(=O)c1cnccn1 | 3.9% | 3.4% | i | i | 3.0% | nt | nt | nt | nt
CC(C)C(=O)N1CCC2(CC1)CC(N(Cc1ccc(F)cc1)C1CC1)CCO2 (stereo not given) | -11.6% | -24.4% | -24.0% | i | ? | -19.0% | -15.7% | 0.9% | -3.0%

Compound activity (PubChem BioAssay)
